WT yeast gro inh = growth inhibition of WT yeast, mitochondrial fusion screen; inhibition, % at 10 µM; 190,000 compounds, 2.1% hits; mitochondrial fusion phenotypic screen, WT strain; in the data active means inhibition above about 58%; tested in S. cerevisiae
Insulin prom up = MIN6 insulin promoter up-regulation | MIN6 insulin promoter-GFP reporter, high-content imaging; stronger effect = higher value | z-score at 5 µM | 190,000 compounds, 0.3% hits | AID 1625;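 active means z-score above 3 at 5 µM with at least 500 cells counted in the well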
Cl transport mod = modulates chloride dependent transport by human KCC2; 190,000 compounds, 2.2% hits; B-score of Tl+ flux slope (higher = more flux/activation; lower = inhibition) at 10 µM; KCC2 cells, thallium flux FluoZin-2 fluorescence; Q9H2X9;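 active means thallium flux slope and its plate-corrected score both differing from the plate sample mean at a set confidence after two filtering rounds, in either direction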;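 further: slope of fluorescence scaled to starting intensity during 10 to 20 s after thallium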
Target sequence (Q9H2X9 whole entry, looked up): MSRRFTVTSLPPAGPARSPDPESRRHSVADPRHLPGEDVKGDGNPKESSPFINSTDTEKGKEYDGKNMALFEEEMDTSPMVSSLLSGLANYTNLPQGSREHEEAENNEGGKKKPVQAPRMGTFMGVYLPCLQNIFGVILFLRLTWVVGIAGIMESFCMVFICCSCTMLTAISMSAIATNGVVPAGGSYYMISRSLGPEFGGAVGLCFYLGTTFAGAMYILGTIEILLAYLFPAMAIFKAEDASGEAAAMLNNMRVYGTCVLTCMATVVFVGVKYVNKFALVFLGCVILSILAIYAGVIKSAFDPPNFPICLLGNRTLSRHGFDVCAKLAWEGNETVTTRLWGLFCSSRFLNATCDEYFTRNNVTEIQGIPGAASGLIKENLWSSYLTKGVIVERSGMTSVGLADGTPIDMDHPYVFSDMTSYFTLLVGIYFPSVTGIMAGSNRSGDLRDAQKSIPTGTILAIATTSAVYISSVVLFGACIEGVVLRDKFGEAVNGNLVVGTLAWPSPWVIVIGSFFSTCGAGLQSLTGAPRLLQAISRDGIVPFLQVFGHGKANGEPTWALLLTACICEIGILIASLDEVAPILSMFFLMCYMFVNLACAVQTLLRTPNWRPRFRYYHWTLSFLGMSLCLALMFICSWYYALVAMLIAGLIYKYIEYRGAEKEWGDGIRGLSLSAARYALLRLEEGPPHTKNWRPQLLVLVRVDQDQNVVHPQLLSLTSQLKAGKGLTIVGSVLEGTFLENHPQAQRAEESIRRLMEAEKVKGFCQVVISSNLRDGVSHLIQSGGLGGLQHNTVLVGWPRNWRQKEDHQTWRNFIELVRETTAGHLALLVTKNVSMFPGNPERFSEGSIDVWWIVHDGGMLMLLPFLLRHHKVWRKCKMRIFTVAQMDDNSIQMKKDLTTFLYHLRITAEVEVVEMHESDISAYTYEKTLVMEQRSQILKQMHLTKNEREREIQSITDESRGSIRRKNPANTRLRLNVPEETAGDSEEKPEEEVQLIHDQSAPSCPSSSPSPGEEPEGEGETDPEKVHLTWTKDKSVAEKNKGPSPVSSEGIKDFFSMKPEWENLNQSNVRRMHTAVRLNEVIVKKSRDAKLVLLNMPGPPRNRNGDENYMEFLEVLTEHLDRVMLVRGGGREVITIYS
ROMK mod = modulators of human ROMK potassium channel; Tet-inducible ROMK, thallium flux fluorescence; actives lie on both sides; B-score at 10 µM; 130,000 compounds, 2% hits; AID 1918;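 active means signal ratio slope over the read window, or its plate-corrected B-score, at least 3 SD from the plate mean, either direction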;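 further: B-score of the F/F0 ratio slope over 7 to 12 s after thallium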
L major viab = reduces viability of Leishmania major promastigotes | inhibition, % at 10 µM | resazurin fluorescence viability | 200,000 compounds, 9% hits; in the data active means inhibition above about 50%;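 further: promastigotes grown with compound for 44 hours at 28 °C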
Insulin prom inh = TRM-6 insulin promoter activity inhibition. AID 1273. inhibition, % at 2 µM. TRM-6 cells (human fetal islet line), insulin promoter-eGFP reporter, imaging; reporter expression induced with tamoxifen. 130,000 compounds, 0.9% hits;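 active means inhibition above the mean plus 3 SD, with well images judged a real hit on visual review, cut at about 60% in these data, passing the limit was not always enough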
Active calls of the source: *; . = no result shown. Sampled rows, rich in hits. Any-hit rate of the full collection: about 12%.

SMILES	WT yeast gro inh	Insulin prom up	Cl transport mod	ROMK mod	L major viab	Insulin prom inh
O=S(=O)(c1cccc(C(F)(F)F)c1)N1CCN(C(=S)NC2CC2)CC1	-3.6	-0.05	0.347	-0.276	54.6*	17.9
CC(C)NC(=O)CCS(=O)(=O)c1ccc(Br)s1	-10.6	1.89	.	0.988	3.2	25.0
[O-]/[N+](=C/c1ccc(F)cc1)c1ccc(Cl)cc1	2.9	0.21	1.07	-0.787	-1.0	32.3
CCNC(=S)NC1CC2CCCC(C1)N2Cc1ccco1 (stereo not drawn)	14.3	1.15	-0.382	.	-4.8	.
Fc1ccc(Nc2cccc3nccnc23)cc1	19.7	-0.42	0.013	.	50.4*	-30.8
CC(C)(C)N1C(=O)c2ccc(C(=O)Nc3ccc(-c4nc5ccccc5[nH]4)cc3)cc2C1=O	14.8	-0.15	0.465	0.165	-4.2	10.7
COCCNc1c(-c2ccc(OC)cc2)nc2ccc(Cl)cn12	3.7	-0.64	-1.39	-0.608	76.2*	.
O=C(CSc1nc(C2CCCCC2)nc2ccccc12)NCc1ccc2c(c1)OCO2	-20.6	0.03	1.01	0.445	53.0*	21.6
Cc1ccc2c(Cl)cc(Cl)c(OCC(=O)Nc3cc(S(=O)(=O)N(C)C)ccc3C)c2n1	32.5	-2.27	-0.981	.	68.5*	.
CCn1c(O)c(/C=C/C=C/C=Nc2ccccc2)sc1=S	-1.5	0.09	0.0754	0.272	-3.4	-61.1
CCCN1CCN(c2ncnc3scc(C4COc5ccccc5O4)c23)CC1 (stereo not drawn)	58.4*	.	-1.07	-0.783	19.4	.
Cc1ccc(S(=O)(=O)/N=C(/Nc2ccc3[nH]c(=O)[nH]c3c2)c2ccc(F)cc2)cc1	-9.5	0.03	-0.158	0.02	-1.2	-47.1
O=C(c1ccc(Cl)c(Cl)c1)c1cnc(Nc2ccccc2)s1	86.8*	-0.36	.	1.17	-13.2	.
O=C1c2cccc3c([N+](=O)[O-])ccc(c23)C(=O)N1c1nccs1	32.0	-0.25	-0.562	-0.00492	64.2*	-57.1
Cc1ccc(S(=O)(=O)CC(C)N2CCN(C3CCCCC3)CC2)cc1 (stereo not drawn)	16.5	.	-0.49	0.752	90.4*	-103.2
CCOC(=O)C1CCN(CCC(=O)Nc2cccc(Cl)c2C)CC1	2.6	-0.87	.	-0.421	94.0*	16.1
CCc1nnc(NC(=O)CSc2nnc(-c3ccc(O)cc3)n2C)s1	-6.8	-0.15	0.311	-0.0551	3.4	.
O=C(CN1CCCCCC1)N/N=C/c1cccs1	4.0	-0.03	0.299	0	-5.2	.
c1ccc(COc2ccc(OCCCCN3CCCCC3)cc2)cc1	24.5	-1.91	.	-2.04	100.4*	.
COc1ccc(N=C2C(=Nc3ccc(OC)cc3)N(c3ccc(OC)cc3)C(=S)N2C)cc1	13.4	.	-0.294	-0.999	28.0	-21.7
O=C(c1ccccc1F)N1CCN(C2CCC(c3ccccc3)CC2)CC1 (stereo not drawn)	-57.1	.	-0.044	-0.987	97.1*	.
Cc1cc(NCCN2CCOCC2)n2ncc(-c3ccc(Cl)cc3)c2n1	.	.	4.85*	0.119	-2.4	-23.7
NC(=O)CSc1nnc(Cn2c(=O)sc3ccccc32)n1CCc1ccccc1	4.4	-0.15	-0.516	.	-9.0	.
Cc1ccc(CN=c2c([N+](=O)[O-])nn(-c3cccc(Cl)c3)n2O)cc1	60.7*	.	-0.414	-1.9	19.9	.
CCC(=O)Nc1ccccc1C(=O)C(=O)Nc1ccccc1	-2.5	0.38	1.64	.	46.0	-74.1
SMILES	WT yeast gro inh	Insulin prom up	Cl transport mod	ROMK mod	L major viab	Insulin prom inh
Cc1ccc(NC(=O)C/C(N)=N/OC(=O)c2ccccc2)cc1	-14.1	0.64	0.188	-0.175	-0.1	-18.2
CCCNC(=O)CSc1nnc(-c2ccccc2Br)n1-c1cccc(C(F)(F)F)c1	-9.1	1.06	-1.87	.	79.4*	.
C/C(=N\NC(=S)NC(C)C)c1ccc(Cl)s1	24.7	1.42	24.2*	.	27.2	.
CCN(CC)c1ccc(NC(=O)c2ccccc2F)cc1S(=O)(=O)Nc1ccccc1OC	15.0	-0.52	1.19	0.632	99.9*	18.5
CCCCn1nc2cc(C(=O)NCc3cc(C(F)(F)F)cc(C(F)(F)F)c3)ccc2c1OC	0.1	0.66	0.642	.	-4.0	-11.4
Cc1cccn2c(=O)c(/C=C(\C#N)C(=O)NCc3ccco3)c(N3CCCCCC3)nc12	.	.	-3.58	.	.	.
Cc1ccc(NC(=O)CSc2nc(N)c3c4c(sc3n2)CSC(C)(C)C4)cc1	48.5	-0.84	-0.027	0.0615	87.9*	-41.4
O=S(=O)(Cc1ccccc1)Nn1cnnc1	8.9	-1.83	0.0886	-0.31	-5.3	-103.8
S=C1Nc2ccccc2Sc2ccc(Cl)cc21	13.8	-0.21	16.4*	1.45	0.9	46.4
COc1ccccc1C(=O)O/N=C(/C)c1ccc(N2C(=O)C3CCCCC3C2=O)cc1 (stereo not drawn)	13.8	0.09	-0.545	.	-7.8	26.9
Cc1cc(-c2ccccc2C(=O)O)on1	9.9	1.09	0.354	.	-5.7	.
COCCNC(=O)CSc1nnc(-c2ccc(C)cc2)c(-c2ccc(C)cc2)n1	28.3	-0.57	-0.962	0.143	89.7*	.
CCOC(=O)N1CCN(S(=O)(=O)c2ccc(C)cc2)C1c1ccc(OC)cc1 (stereo not drawn)	84.8*	0.51	-1.66	.	15.7	.
Cc1ccc(OCC(=O)N/N=C/c2ccccc2)c([N+](=O)[O-])c1	8.6	0.08	-0.0121	1.39	4.5	62.2
COc1ccc(CN2CNc3c(c(=O)n(C)c(=O)n3C)C2)cc1	4.2	0.73	-0.362	0.177	-7.4	-6.2
Cc1ccc(-c2cc(C(=O)NCCN3CCOCC3)no2)cc1	-16.1	-0.01	-0.933	0.0981	-0.8	-18.8
CCOC(=O)c1c(C)[nH]c(C(=O)COC(=O)CNC(=O)c2ccc(Cl)cc2Cl)c1C	-5.8	0.63	-0.253	.	51.5*	-46.4
CN(Cc1nc2ccc(F)cc2[nH]1)Cc1c(C(=O)N(C)C)nc2ccc(Cl)cn12	-7.3	0.2	0.256	-0.0877	-6.5	.
O=C(Nc1cccc(Cl)c1)OCc1cncs1	-5.5	-1.1	-0.0354	.	77.9*	8.1
O=S(=O)(NCCCN1CCOCC1)c1ccc2ccccc2c1	-18.4	-0.47	1.06	0.153	90.7*	-9.5
CCc1cc(-c2n[nH]c(=S)n2C(C)c2ccccc2)cs1 (stereo not drawn)	54.5	.	3.91*	-0.874	-4.2	-40.0
COc1ccc(-n2cc(CN(C)C3CCOCC3)c(-c3cccc(F)c3)n2)cc1	7.4	-0.03	.	-0.0185	16.1	.
CCC(c1nnnn1CC1CCCO1)N(CCCO)Cc1cc2cccc(C)c2[nH]c1=O (stereo not drawn)	-15.7	-0.02	.	1.2	-2.5	-22.2
CC(C)(O)C(=O)NN(Cc1ccccc1)c1ccccc1	-7.9	0.81	1.17	0.221	-4.8	-73.3
Cn1cccc1/C=N/NC(=O)Cc1cccc2ccccc12	11.0	.	-0.919	-0.176	13.2	-45.0
Cc1cc(NC(=O)/C=C\C(=O)O)c([N+](=O)[O-])cc1C	.	-0.09	-0.252	1.15	.	.

From PubChem BioAssay
